Screening results (PubChem)
In the library only some 3.4% were active in any assay of this set; here they are far more common.
PTPN22 act: activators of human LYP (PTPN22) phosphatase. recombinant LYP, DiFMUP fluorescence; 0 = plate median, 100 = signal doubled. 96,000 compounds, 0.11% hits. Q9Y2R2. activation, % at 2 µM;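 active means activation at 2 µM above a set limit, the mean plus 5 SD, cut at about 37% in these data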
ERa coact pot: enhances coactivator binding to human estrogen receptor alpha; P03372; TR-FRET ERalpha-LBD/SRC-Cy5 coactivator binding, 2 h; 100 = basal binding, no effect; coactivator binding (% of control), % at 25.6 µM; 86,000 compounds, 1.3% hits; AID 639; in the data active means activity above about 200%;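 further: binding measured in presence of low estradiol as agonist stimulus; 0% = peptide alone without receptor and 100% = receptor with peptide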
ERa SRC1 inh: ER-alpha (human) coactivator binding inhibition; P03372; TR-FRET ER-alpha LBD / SRC-1 peptide, estradiol-bound; inhibition, % at 25.6 µM; 86,000 compounds, 1.7% hits; AID 629; in the data active means inhibition above about 50%;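 further: 0% = receptor plus peptide control and 100% = peptide only without receptor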
ERb SRC1 inh: blocks coactivator binding to human estrogen receptor beta. inhibition, % at 25.6 µM. TR-FRET ER-beta LBD / SRC1-Cy5 peptide binding; receptor agonist-loaded with 1 µM estradiol. 86,000 compounds, 1.3% hits;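 active means compounds whose percent inhibition of the receptor-coactivator binding signal exceeds about 50% in the single-dose screen, limit read from the data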;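 further: 0% = receptor plus peptide wells without compound and 100% = peptide-only wells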
Target sequence (Q92731 whole entry, looked up, the tested form may be a part): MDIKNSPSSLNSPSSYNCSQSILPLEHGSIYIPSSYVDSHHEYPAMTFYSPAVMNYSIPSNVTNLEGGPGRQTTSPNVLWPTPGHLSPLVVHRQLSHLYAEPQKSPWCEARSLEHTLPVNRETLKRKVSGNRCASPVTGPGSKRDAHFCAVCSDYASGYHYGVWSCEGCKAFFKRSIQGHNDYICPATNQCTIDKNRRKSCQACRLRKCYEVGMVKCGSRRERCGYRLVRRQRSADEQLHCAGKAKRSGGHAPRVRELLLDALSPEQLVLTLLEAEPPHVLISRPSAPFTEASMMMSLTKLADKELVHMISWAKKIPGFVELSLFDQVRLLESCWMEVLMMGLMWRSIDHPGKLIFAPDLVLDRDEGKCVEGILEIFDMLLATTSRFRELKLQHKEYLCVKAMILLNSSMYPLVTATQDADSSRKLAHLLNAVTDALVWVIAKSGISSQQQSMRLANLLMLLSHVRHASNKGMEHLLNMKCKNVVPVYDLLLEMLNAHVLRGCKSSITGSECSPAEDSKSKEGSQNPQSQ
FAK blocker: inhibitors of human focal adhesion kinase. Q05397. biochemical FAK kinase activity assay. inhibition, %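 (tested at 7 µM)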. 97,000 compounds, 0.84% hits. AID 727; in the data active means inhibition above about 19%;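 further: 0% = DMSO and 100% = reference compound high control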
PTPN22 inh 2: LYP (human) phosphatase inhibition; Q9Y2R2; recombinant LYP catalytic domain, DiFMUP fluorescence; inhibition, % at 2 µM; 96,000 compounds, 0.21% hits;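 active means inhibition at 2 µM at or above a set limit, the screen mean plus 3 SD, cut at about 24% in these data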;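 further: 0% = DMSO with enzyme and 100% = enzyme fully blocked by orthovanadate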
An asterisk follows results filed as active; [ ] = another dose, or the depositor's remark.

Results for Cc1nc2ccc(NC(=O)c3cccc(S(=O)(=O)N4CC(C)OC(C)C4)c3)cc2s1 (configuration not stated) ?
PTPN22 act: -4.3; ERa coact pot: 83.2; ERa SRC1 inh: -11.8; ERb SRC1 inh: -0.7; FAK blocker: -0.6; PTPN22 inh 2: 3.8

How did O=C(Cc1cccs1)Nc1nnc(-c2ccncc2)s1 do in these assays?
ERa coact pot: 53.1; ERa SRC1 inh: 44.9; ERb SRC1 inh: 46.3

Results for CC(C)(C)C(=O)[C@@H]1[C@@H]2C(=O)N(Cc3ccccc3)C(=O)[C@@H]2[C@H]2c3ccccc3C=CN12 ?
PTPN22 act: -7.3; ERa coact pot: 5.5; ERa SRC1 inh: 27.1; ERb SRC1 inh: 19.2; FAK blocker: 4.3; PTPN22 inh 2: 8.4

How did CCOC(=O)N1CCN(c2c(NCCCN3CCCCCC3)c(=O)c2=O)CC1 do in these assays?
PTPN22 act: -3.7; ERa coact pot: 101.0; ERa SRC1 inh: -0.7; ERb SRC1 inh: 0.1; FAK blocker: 4.7; PTPN22 inh 2: 0.5

How did COCc1cc(C)nc(SCC(=O)Nc2ccc(C)c(C)c2)c1C#N do in these assays?
ERa coact pot: 207.8*[fluorescence artefact?]; ERa SRC1 inh: -6.8; ERb SRC1 inh: 2.6

Results for O=C(O)CCN1C(=O)/C(=C\c2ccc(-c3nc4ccccc4s3)o2)SC1=S ?
PTPN22 act: -17.9; FAK blocker: 0.2; PTPN22 inh 2: 16.8

How did COc1ccc(-c2nnc3n2N=C(c2cccc(Br)c2)CS3)cc1OC do in these assays?
ERa coact pot: 233.4*; ERa SRC1 inh: 39.4; ERb SRC1 inh: 49.4

What do the screens show for `O=S(=O)(c1ccc(OCC(O)CN2CCN(c3ccc(F)cc3)CC2)cc1)N1CCOCC1` (configuration not stated)?
PTPN22 act: -7.6; ERa coact pot: 89.2; ERa SRC1 inh: 2.4; ERb SRC1 inh: 9.6; FAK blocker: -6.2; PTPN22 inh 2: 4.4

What do the screens show for `COc1cc(-c2nc(-c3ccc(NC(=O)c4ccc(Br)o4)cc3)no2)cc(OC)c1OC`?
PTPN22 act: -0.1; ERa coact pot: 226.5*[fluorescence artefact?]; ERa SRC1 inh: 71.5*[fluorescence artefact?]; ERb SRC1 inh: 32.5; FAK blocker: 12.2; PTPN22 inh 2: 0.4

What do the screens show for `O=C(CN1CCCCC1)Nc1ccc(NC(=O)c2ccc(Cl)cc2)cc1Cl`?
PTPN22 act: 5.0; FAK blocker: -4.3; PTPN22 inh 2: -1.5

How did COc1ccc(C2CCCN2C(=O)Nc2ccccc2)cc1OC (configuration not stated) do in these assays?
PTPN22 act: 1.1; ERa coact pot: 104.7; ERa SRC1 inh: -5.0; ERb SRC1 inh: -6.4; FAK blocker: 5.1; PTPN22 inh 2: -4.5

What do the screens show for `COc1ccc(CCNC(=O)c2cc(-c3ccccc3OC)on2)cc1OC`?
PTPN22 act: 1.9; ERa coact pot: 235.7*[fluorescence artefact?]; ERa SRC1 inh: 26.1; ERb SRC1 inh: 28.8; FAK blocker: -3.3; PTPN22 inh 2: -4.1

How did COc1ccc(C2C(C#N)=C(N)N(c3sc4c(c3C#N)CCCC4)C3=C2C(=O)CC(C)(C)C3)cc1OC (configuration not stated) do in these assays?
PTPN22 act: -26.6; FAK blocker: 2.0; PTPN22 inh 2: 26.5*

How did Cc1cc(C(=O)Nc2sc3c(c2C#N)CCC3)no1 do in these assays?
PTPN22 act: 1.4; ERa coact pot: 40.5; ERa SRC1 inh: 53.1*[fluorescence artefact?]; ERb SRC1 inh: 63.9*; FAK blocker: -0.1; PTPN22 inh 2: -7.0

Results for Cc1n[nH]c(C)c1S(=O)(=O)Nc1ccc2c(c1)OCCO2 ?
PTPN22 act: -1.8; ERa coact pot: 115.7; ERa SRC1 inh: 2.5; ERb SRC1 inh: 7.2; FAK blocker: -4.7; PTPN22 inh 2: 5.5

Results for COc1ccc(-c2ccc(-c3noc(-c4ccccc4C)n3)c(OC)n2)cc1 ?
PTPN22 act: 1.4; ERa coact pot: 230.1*[fluorescence artefact?]; ERa SRC1 inh: -3.0; ERb SRC1 inh: 23.0; FAK blocker: 5.8; PTPN22 inh 2: -2.6

Results for Cc1cc(-c2ccc(N3C(=O)CCC3=O)c(C)c2)ccc1N1C(=O)CCC1=O ?
PTPN22 act: -10.5; ERa coact pot: 106.5; ERa SRC1 inh: -7.2; ERb SRC1 inh: 62.6*; FAK blocker: -9.9; PTPN22 inh 2: 8.0

How did CCOC(=O)c1c(C)oc2ccc(NS(=O)(=O)c3cccs3)cc12 do in these assays?
PTPN22 act: 2.6; ERa coact pot: 90.6; ERa SRC1 inh: 7.3; ERb SRC1 inh: 6.5; FAK blocker: 8.0; PTPN22 inh 2: -0.4

What do the screens show for `CC(C)Cn1c(=O)c(C2=NS(=O)(=O)c3ccccc3N2)c(O)c2ccccc21`?
PTPN22 act: 2.1; FAK blocker: -3.4; PTPN22 inh 2: -4.3

Results for O=C(c1ccc(NC2=NC3CS(=O)(=O)CC3S2)cc1)N1CCN(Cc2ccccc2)CC1 (configuration not stated) ?
PTPN22 act: 7.4; ERa coact pot: 102.9; ERa SRC1 inh: 92.8*[fluorescence artefact?]; ERb SRC1 inh: -5.3; FAK blocker: 6.9; PTPN22 inh 2: -11.0

What do the screens show for `O=C(Cc1coc2cc3c(cc12)CCC3)OCc1cc(=O)n2c(n1)sc1ccccc12`?
PTPN22 act: -8.2; ERa coact pot: 135.5; ERa SRC1 inh: 75.9*; ERb SRC1 inh: 71.9*; FAK blocker: 17.0; PTPN22 inh 2: 6.7

What do the screens show for `Cc1cccc(N(C(=O)c2ccc(Cl)cc2)C2CS(=O)(=O)CC2OC(=O)c2ccc(Cl)cc2)c1` (configuration not stated)?
PTPN22 act: -20.8; FAK blocker: 4.6; PTPN22 inh 2: 24.9*

Results for Cc1c(NC(=O)c2ccc3c(c2)OCO3)cccc1-c1nc2ccccc2o1 ?
PTPN22 act: -8.0; ERa coact pot: 126.3; ERa SRC1 inh: -3.2; ERb SRC1 inh: -1.6; FAK blocker: 2.9; PTPN22 inh 2: 6.6

How did Cc1ccccc1CSc1n[nH]c(NS(=O)(=O)c2ccccc2)n1 do in these assays?
PTPN22 act: -5.0; FAK blocker: 3.1; PTPN22 inh 2: 6.4

Results for CCOC(=O)c1cn2c3c(c(F)c(F)c(F)c3c1=O)SC(N1CCCC1)=N2 ?
ERa coact pot: 268.4*[fluorescence artefact?]; ERa SRC1 inh: 14.3; ERb SRC1 inh: -15.1

What do the screens show for `CCCCOC(=O)c1cc(-c2ccc(/C=N/n3cnnc3)o2)ccc1Cl`?
PTPN22 act: -5.0; ERa coact pot: 131.7; ERa SRC1 inh: 56.4*; ERb SRC1 inh: 41.9; FAK blocker: 11.9; PTPN22 inh 2: 4.4

How did N#Cc1c(-c2ccccc2)c(-c2ccccc2)nn(CC(=O)NNC(=O)Nc2ccc(Cl)c(Cl)c2)c1=O do in these assays?
PTPN22 act: -6.9; FAK blocker: 3.0; PTPN22 inh 2: 9.6

Results for N=c1c(C(=O)NCc2ccc(F)cc2)cc2c(=O)n3ccccc3nc2n1Cc1cccnc1 ?
PTPN22 act: -4.5; ERa coact pot: 64.6; ERa SRC1 inh: 71.4*; ERb SRC1 inh: 21.6; FAK blocker: 8.0; PTPN22 inh 2: 5.4

How did COc1ccc(S(=O)(=O)N(CCc2ccccc2)CC(=O)O)cc1 do in these assays?
PTPN22 act: 10.3; ERa coact pot: 109.8; ERa SRC1 inh: -2.9; ERb SRC1 inh: -4.2; FAK blocker: -1.5; PTPN22 inh 2: -7.4
